Screen size: about 310,000 compounds; about 2,200 (0.71%) showed an effect of 50% or more. Effects have a minus sign here. Shown is part of a subset that was picked to be rich in strong results.
Biological target: human ether-à-go-go-related gene (hERG) potassium channel (human, UniProt Q12809)
Experiment: primary screen, population patch clamp on CHO cells stably expressing hERG; higher = less effect of the substance
Protocol: Briefly, Chinese hamster ovary (CHO) cells stably expressing the hERG channel were dislodged from tissue culture flasks and dispensed into PPC plates. […] During the recording, background leak currents were estimated by a 100 ms step to -80 mV from an initial holding potential of -70 mV and subtracted from the subsequent current measurement. The campaign was conducted in two phases using slight differences in recording protocol. In the first phase, the initial voltage pulse used a 100 ms step to -30 mV from a holding potential of -70 mV, a 2 s conditioning step to +25 mV, and a 2 s test step to -30 mV. During the second phase of the screen, the potential during the conditioning step was raised to +45 mV. In both phases of the campaign, a secondary voltage pulse was applied using the same parameters as the second phase initial pulse. The initial and secondary pulses were applied in the absence of compound, and upon application of 1 μM and 10 μM test concentrations. Small molecule effects on hERG current density were quantified by […].

Sequence of human ether-à-go-go-related gene (hERG) potassium channel (Q12809 whole entry, looked up): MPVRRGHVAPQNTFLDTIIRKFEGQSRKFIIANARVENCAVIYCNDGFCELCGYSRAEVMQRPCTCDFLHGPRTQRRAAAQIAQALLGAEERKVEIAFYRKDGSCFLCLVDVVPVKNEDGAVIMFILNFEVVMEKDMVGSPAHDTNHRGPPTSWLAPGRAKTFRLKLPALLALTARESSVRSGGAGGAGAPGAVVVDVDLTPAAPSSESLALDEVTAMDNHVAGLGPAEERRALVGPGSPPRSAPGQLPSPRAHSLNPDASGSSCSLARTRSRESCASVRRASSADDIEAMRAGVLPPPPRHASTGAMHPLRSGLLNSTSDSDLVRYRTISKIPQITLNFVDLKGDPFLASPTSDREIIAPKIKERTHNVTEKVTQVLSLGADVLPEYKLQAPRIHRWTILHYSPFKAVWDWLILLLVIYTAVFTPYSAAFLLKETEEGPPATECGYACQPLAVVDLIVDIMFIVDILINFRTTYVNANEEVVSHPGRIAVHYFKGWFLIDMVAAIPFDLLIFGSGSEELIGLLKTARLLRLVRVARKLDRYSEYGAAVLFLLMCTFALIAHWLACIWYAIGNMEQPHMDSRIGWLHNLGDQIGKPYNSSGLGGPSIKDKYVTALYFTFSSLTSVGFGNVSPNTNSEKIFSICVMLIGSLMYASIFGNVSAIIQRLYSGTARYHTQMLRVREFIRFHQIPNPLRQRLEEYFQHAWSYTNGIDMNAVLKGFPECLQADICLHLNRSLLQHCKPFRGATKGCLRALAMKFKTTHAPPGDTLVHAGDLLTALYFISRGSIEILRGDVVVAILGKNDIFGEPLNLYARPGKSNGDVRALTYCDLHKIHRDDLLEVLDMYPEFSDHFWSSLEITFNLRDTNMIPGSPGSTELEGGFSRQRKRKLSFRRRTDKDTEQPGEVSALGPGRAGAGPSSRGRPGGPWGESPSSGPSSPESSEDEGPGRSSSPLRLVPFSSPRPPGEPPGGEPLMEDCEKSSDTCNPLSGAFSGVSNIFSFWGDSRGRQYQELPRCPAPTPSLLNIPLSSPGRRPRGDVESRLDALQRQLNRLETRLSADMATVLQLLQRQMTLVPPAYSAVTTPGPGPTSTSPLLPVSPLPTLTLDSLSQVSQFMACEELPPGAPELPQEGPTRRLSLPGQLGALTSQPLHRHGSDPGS

Compared with O=C(Nc1cc(C(=O)N2CCCC2)ccc1N1CCCC1)c1ccccc1, O=C(Nc1cc(C(=O)N2CCCC2)ccc1N1CCCC1)c1ccccc1F is higher in “hERG current change (%, negative = inhibition) at 1uM” value: -83.5% for the first, -82.8% for the second.

First: O=C(Nc1cc(C(=O)N2CCCC2)ccc1N1CCCC1)C1CC1
Second: CNC(=S)Nc1cc(C(=O)N2CCCC2)ccc1N1CCCC1
The “hERG current change (%, negative = inhibition) at 1uM” value of the first is lower: -1.85% for the first, 2.01% for the second.

First: O=C(Nc1cc(C(=O)N2CCOCC2)ccc1N1CCCC1)c1cccs1
Second: COC(=O)c1ccc(N2CCOCC2)c(NC(=O)c2cccs2)c1
The “hERG current change (%, negative = inhibition) at 1uM” value of the first is lower: -78.2% for the first, 0.514% for the second.

Compared with O=C(Nc1ccccc1C(=O)N1CCCCC1)c1ccc(Cl)cc1Cl, O=C(Nc1ccccc1C(=O)N1CCCC1)c1ccc(Cl)cc1Cl is higher in “hERG current change (%, negative = inhibition) at 1uM” value: -79.6% for the first, 10.3% for the second.

First: O=C(Nc1ccccc1N1CCCCC1)c1ccccc1F
Second: O=C(Nc1ccccc1N1CCCC1)c1ccccc1F
The “hERG current change (%, negative = inhibition) at 1uM” value of the first is lower: -5.76% for the first, 6.48% for the second.

Going from O=C(Nc1ccc(C(=O)N2CCOCC2)cc1)c1cccs1 to O=C(Nc1ccccc1C(=O)N1CCCCCC1)c1ccccc1Cl, the “hERG current change (%, negative = inhibition) at 1uM” value falls from 20.3% to 13.6%.

First: Cc1nnsc1C(=O)N1CCN(c2ccc(C#N)cn2)CC1
Second: O=C(CN1C(=O)CSC1=O)N1CCCC(Nc2ccc(F)cc2)C1 (stereo not shown)
The “hERG current change (%, negative = inhibition) at 1uM” value of the first is lower: 3.48% for the first, 11.5% for the second.

Compared with CCOc1cccc(/C=N/N2C(C)CCCC2C)c1O (stereo not shown), CCOc1ccc2nc(NCCO)[nH]c2c1 is higher in “hERG current change (%, negative = inhibition) at 1uM” value: 2.07% for the first, 10.9% for the second.

Going from CCCCCCOc1ccc(CN2CCN(C)CC2)cc1 to CCCCCCCN1CCC(=O)N([C@H](CO)Cc2ccccc2)CC1, the “hERG current change (%, negative = inhibition) at 1uM” value falls from -0.56% to -77.2%.

First: CC(=O)/C=C\c1ccccc1OC(=O)c1cc2ccccc2oc1=O
Second: O=C(Oc1ccc2ccc(=O)oc2c1)c1ccccc1
The “hERG current change (%, negative = inhibition) at 1uM” value of the first is higher: 16.3% for the first, 9.28% for the second.

Compared with CCOC(=O)c1cc2cc(OCc3ccccc3)ccc2nc1C, O=C(Oc1ccc2ccccc2c1)c1ccco1 is lower in “hERG current change (%, negative = inhibition) at 1uM” value: 8.83% for the first, -0.657% for the second.

Compared with CC(C)c1csc(CN2CCC(N3CCC(C(=O)NCC4CCCO4)CC3)CC2)n1 (stereo not shown), O=C(NCC1CCCO1)c1ccc2c(=O)n(CC3CCCO3)c(SCC(=O)N3CCCC3)nc2c1 (stereo not shown) is lower in “hERG current change (%, negative = inhibition) at 1uM” value: 9.96% for the first, 5.44% for the second.

First: O=C(Oc1ccc2ccc(=O)oc2c1)c1ccco1
Second: O=C(Oc1coc(CSc2ncccn2)cc1=O)c1ccc(Br)o1
The “hERG current change (%, negative = inhibition) at 1uM” value of the first is lower: -53.7% for the first, 11.6% for the second.

First: CC1(c2nnc(-c3ccncc3)o2)CC(c2cccc(Cl)c2)=NO1 (stereo not shown)
Second: COc1ccc(OC)c(C2C(C#N)=C(N)Oc3c2c(C)nn3-c2cccc(Cl)c2)c1 (stereo not shown)
The “hERG current change (%, negative = inhibition) at 1uM” value of the first is higher: 13.4% for the first, 7.28% for the second.

Going from CCc1ccc(NC(=O)CSCCN2C(=O)c3ccccc3C2=O)cc1 to O=C(CSc1ccc(F)cc1)Nc1ccc(Br)cc1, the “hERG current change (%, negative = inhibition) at 1uM” value rises from -8.99% to 13.9%.

Going from CCCCn1c(SCC(=O)Nc2cccc(C)n2)nnc1-c1ccco1 to COCCCn1c(SCC(=O)Nc2cccc(C)n2)nnc1-c1ccco1, the “hERG current change (%, negative = inhibition) at 1uM” value rises from -78% to -20.6%.

First: CCn1c(SCC(=O)Nc2cccc(C)n2)nnc1-c1ccco1
Second: CCCCCn1c(SCC(=O)OCC)nc2cc(C(=O)NCc3ccco3)ccc2c1=O
The “hERG current change (%, negative = inhibition) at 1uM” value of the first is lower: 0.773% for the first, 12.8% for the second.

Going from COc1ncnc2c1oc1nc(CC(C)C)c3c(c12)CC(C)(C)OC3 to CCOC(=O)CSc1nc2cc(C(=O)NCC3CCCO3)ccc2c(=O)n1Cc1ccco1 (stereo not shown), the “hERG current change (%, negative = inhibition) at 1uM” value falls from -10.6% to -18.2%.

First: CCOC(=O)/C(C(C)=O)=C1\OC(=O)c2ccccc21
Second: C=CCn1c(SCC(=O)OCC)nc2cc(C(=O)NCc3ccco3)ccc2c1=O
The “hERG current change (%, negative = inhibition) at 1uM” value of the first is higher: 8.9% for the first, -9.92% for the second.

First: COc1ccc(CCNC(=O)CSc2n[nH]c(N)n2)cc1OC
Second: COc1ccc(CNC(=O)CSc2n[nH]c(N)n2)cc1OC
The “hERG current change (%, negative = inhibition) at 1uM” value of the first is higher: 18.1% for the first, -73.4% for the second.

Compared with COc1ccc(CNC(=O)CSc2n[nH]c(N)n2)cc1, COc1ccc(SC[C@H](CC(C)C)N2CCN(CCc3ccccc3)CCC2=O)cc1 is lower in “hERG current change (%, negative = inhibition) at 1uM” value: 14.9% for the first, -51.6% for the second.

First: O=C(O)C1Nc2ccc(C(F)(F)F)cc2C2OCCC12 (stereo not shown)
Second: O=C(NCC1CCCO1)c1ccc2c(=O)n(Cc3ccco3)c(SCC(=O)N3CCCC3)nc2c1 (stereo not shown)
The “hERG current change (%, negative = inhibition) at 1uM” value of the first is higher: 10.7% for the first, -54% for the second.

Compared with O=C(NCc1ccco1)c1ccc2c(=O)n(Cc3ccco3)c(SCC(=O)N3CCCC3)nc2c1, CCN(C(=O)CSc1nnnn1-c1ccccc1)c1c(N)n(Cc2ccccc2)c(=O)[nH]c1=O is higher in “hERG current change (%, negative = inhibition) at 1uM” value: -66.9% for the first, 15.9% for the second.

Compared with Cc1ccc(S(=O)(=O)NCCC(=O)NC2CCCC2)cc1, CCCN1CCC(=O)N([C@H](CO)Cc2ccccc2)CC1 is higher in “hERG current change (%, negative = inhibition) at 1uM” value: 1.28% for the first, 6.98% for the second.

Compared with CC(C)C[C@@H](COc1ccccc1)N1CCN(CCc2ccccc2)CCC1=O, CC(C)C[C@@H](COc1ccccc1)N1CCN(Cc2ccccc2)CCC1=O is higher in “hERG current change (%, negative = inhibition) at 1uM” value: -61.7% for the first, -4.6% for the second.

Going from CCCN1CCC(=O)N([C@H](CSc2ccccc2)Cc2ccccc2)CC1 to CCCN1CCC(=O)N([C@H](COc2ccccc2)Cc2ccccc2)CC1, the “hERG current change (%, negative = inhibition) at 1uM” value falls from -48.9% to -52.4%.

Compared with COc1ccc(SC[C@H](Cc2ccccc2)N2CCN(CCc3ccccc3)CCC2=O)cc1, O=C1CCN(CCCc2ccccc2)CCN1[C@H](CO)Cc1ccccc1 is higher in “hERG current change (%, negative = inhibition) at 1uM” value: -43.2% for the first, -12% for the second.

Compared with CCCN1CCC(=O)N([C@H](COc2ccccc2)CC(C)C)CC1, CC(C)CN1CCC(=O)N([C@H](COc2ccccc2)Cc2ccccc2)CC1 is higher in “hERG current change (%, negative = inhibition) at 1uM” value: -48.1% for the first, -29.8% for the second.

Going from CC(C)C[C@@H](CSc1ccc(Br)cc1)N1CCN(CCc2ccccc2)CCC1=O to Cc1cc(C)n(CCN(C)C(=O)C2CCC(=O)N(CCN3CCOCC3)C2)n1 (stereo not shown), the “hERG current change (%, negative = inhibition) at 1uM” value rises from -28.9% to 16.1%.
